Measurements taken from the antibiotic and cytotoxicity screens of Wong et al. (2023).
The whole screen tested about 39,000 compounds, of which about 3,300 (8.5%) were called active. The sample as a whole holds a higher share of actives than the screen did.

Test system: HepG2
Assay: cytotoxicity call (relative viability < 0.9)
Details: 10 µM

Row | SMILES | cytotoxicity call
1 | C[C@@H]1CCCCO[C@@H](CN(C)C(=O)Nc2cccc3ccccc23)[C@H](C)CN([C@@H](C)CO)C(=O)c2cc(NC(=O)Cc3ccccc3)ccc2O1 | inactive
2 | Nc1nnc(-c2ccc([N+](=O)[O-])o2)o1 | inactive
3 | Cc1cccc(C)c1OC[C@@H](C)N | inactive
4 | Cc1ccc(S(=O)(=O)N(C)C[C@H]2OCCCC[C@@H](C)Oc3ccc(NC(=O)NC4CCCCC4)cc3C(=O)N([C@H](C)CO)C[C@@H]2C)cc1 | inactive
5 | C[C@H]1CN([C@@H](C)CO)C(=O)c2cc(NC(=O)Cn3cnnn3)ccc2O[C@@H]1CN(C)S(C)(=O)=O | inactive
6 | Cc1noc(C)c1NC(=O)N(C)C[C@@H]1OCCCC[C@@H](C)Oc2ccc(NC(=O)C3CCCCC3)cc2C(=O)N([C@@H](C)CO)C[C@H]1C | inactive
7 | CN(C)c1ccc2c(=O)[nH][nH]c(=O)c2c1 | inactive
8 | C[C@H](CO)N1C[C@H](C)[C@H](CN(C)S(=O)(=O)c2ccc(F)cc2)Oc2ccc(NC(=O)Nc3cccc4ccccc34)cc2CC1=O | active
9 | C[C@@H]1CN([C@@H](C)CO)C(=O)c2cc(NC(=O)Cc3ccccc3)ccc2O[C@H]1CN(C)Cc1ccc(Oc2ccccc2)cc1 | inactive
10 | C[C@@H]1CN([C@@H](C)CO)C(=O)CCCn2nncc2CO[C@H]1CN(C)S(=O)(=O)c1ccc(Cl)cc1 | inactive
11 | CC(C)c1cccc(NC(=O)C[C@H]2CC[C@H]3[C@@H](COc4ccc(NC(=O)c5ccc(C#N)cc5)cc4C(=O)N3C)O2)c1 | inactive
12 | C[C@H](CO)N1C[C@H](C)[C@H](CN(C)S(=O)(=O)c2cn(C)cn2)Oc2ccc(N(C)C)cc2CC1=O | inactive
13 | C[C@H](CO)N1C[C@H](C)[C@@H](CN(C)C(=O)Nc2ccc3c(c2)OCO3)Oc2ccc(NC(=O)Nc3cccc4ccccc34)cc2C1=O | inactive
14 | C[C@@H]1CN([C@@H](C)CO)C(=O)c2cc(NS(=O)(=O)c3ccc(Cl)cc3)ccc2O[C@@H](C)CCCCO[C@H]1CN(C)S(=O)(=O)c1ccccc1 | inactive
15 | O=C(C[C@@H]1C[C@H]2c3cc(NC(=O)NC4CCCC4)ccc3O[C@H]2[C@@H](CO)O1)NCc1ccc(Oc2ccccc2)cc1 | inactive
16 | COC(=O)c1cccnc1 | inactive
17 | Cc1ccc(S(=O)(=O)Nc2cccc3c2O[C@H](CN(C)C(=O)Nc2ccc(C(F)(F)F)cc2)[C@H](C)CN([C@H](C)CO)C3=O)cc1 | inactive
18 | CSCC[C@H]1NC(=O)NC1=O | inactive
19 | C[C@H](NC(=O)[C@@H](Cc1ccc2ccccc2c1)NC(=O)[C@@H](C)N)C(=O)N[C@@H](Cc1c[nH]c2ccccc12)C(=O)N[C@H](Cc1ccccc1)C(=O)N[C@@H](CCCCN)C(N)=O | inactive
20 | CC(=O)OCC(=O)NCCCOc1cccc(CN2CCCCC2)c1.Cl | inactive
21 | C[C@H](CO)N1C[C@H](C)[C@@H](CN(C)C(=O)Nc2ccc3c(c2)OCO3)OCc2ccccc2-c2c(n(C)c3ccccc23)C1=O | inactive

Row | SMILES | cytotoxicity call
22 | COc1ccc(S(=O)(=O)Nc2ccc3c(c2)C(=O)N([C@H](C)CO)C[C@@H](C)[C@H](CN(C)C(=O)CCC(F)(F)F)OCCCC[C@@H](C)O3)cc1 | inactive
23 | Cc1noc(C)c1NC(=O)N(C)C[C@H]1OCCCC[C@@H](C)Oc2ccc(NC(=O)Nc3ccccc3)cc2C(=O)N([C@@H](C)CO)C[C@H]1C | inactive
24 | C[C@@H]1CN([C@@H](C)CO)C(=O)c2cccc(NC(=O)CCCCCC(=O)Nc3ccccc3N)c2O[C@@H]1CN(C)Cc1ccc(Cl)c(Cl)c1 | inactive
25 | O=C(C1=C[C@H](c2csc3ccccc23)C[C@H](OCc2ccc(CO)cc2)O1)N1CCN(Cc2ccc3c(c2)OCO3)CC1 | inactive
26 | C[C@@H]1CN([C@H](C)CO)C(=O)c2cc(C#CCc3ccccc3)cnc2O[C@H]1CN(C)C(=O)Cc1cccnc1 | inactive
27 | C[C@@H]1CCCCO[C@@H](CN(C)Cc2ccccc2)[C@H](C)CN([C@H](C)CO)C(=O)c2cc(NC(=O)Nc3ccc(C(F)(F)F)cc3)ccc2O1 | active
28 | COc1ccc(S(=O)(=O)Nc2cccc3c2O[C@@H](CN(C)S(=O)(=O)c2ccc(OC)cc2)[C@@H](C)CN([C@@H](C)CO)C3=O)cc1 | inactive
29 | Nc1ncnc2[nH]cnc12 | inactive
30 | C[C@H](CO)N1C[C@H](C)[C@H](CN(C)S(C)(=O)=O)Oc2ccc(NC(=O)Cc3ccccc3)cc2C1=O | inactive
31 | C[C@@H]1CN([C@@H](C)CO)C(=O)c2cc(NC(=O)NC3CCCCC3)ccc2O[C@@H](C)CCCCO[C@@H]1CN(C)Cc1ccc2c(c1)OCO2 | inactive
32 | C[C@@H]1CN([C@@H](C)CO)C(=O)c2cc(NC(=O)Nc3ccc(C(F)(F)F)cc3)ccc2O[C@H]1CN(C)Cc1ccc(C(F)(F)F)cc1 | active
33 | C[C@@H]1CN([C@@H](C)CO)C(=O)c2cc(NS(=O)(=O)c3ccc(Cl)cc3)ccc2O[C@@H](C)CCCCO[C@@H]1CN(C)Cc1ccc(C(F)(F)F)cc1 | inactive
34 | CCN(CC)CCOCCOC(=O)C(CC)(CC)c1ccccc1.O=C(O)CC(O)(CC(=O)O)C(=O)O | inactive
35 | CN(C)CC(=O)N[C@@H]1CC[C@H](CCNS(=O)(=O)c2ccccc2)O[C@H]1CO | inactive
36 | C[C@H]1CN([C@@H](C)CO)C(=O)Cc2cc(NC(=O)Cc3cn(C)c4ccccc34)ccc2O[C@@H]1CN(C)C(=O)Nc1ccc(C(F)(F)F)cc1 | inactive
37 | CN1CCN(C(=O)C[C@@H]2CC[C@@H]3[C@H](COC[C@@H](O)CN3S(=O)(=O)c3cccc(Cl)c3)O2)CC1 | inactive
38 | CC(C)NC(=O)Nc1ccc2c(c1)C(=O)N([C@H](C)CO)C[C@H](C)[C@@H](CN(C)Cc1ccc(Cl)c(Cl)c1)OCCCC[C@H](C)O2 | inactive
39 | C[C@@H]1CCCCO[C@@H](CN(C)Cc2ccc(C(F)(F)F)cc2)[C@H](C)CN([C@H](C)CO)C(=O)c2cc(NC(=O)C3CCCCC3)ccc2O1 | inactive
40 | COc1ccc(NC(=O)Nc2cccc3c2O[C@@H](CN(C)Cc2ccc(Cl)c(Cl)c2)[C@H](C)CN([C@@H](C)CO)C3=O)cc1 | inactive
41 | C[C@H]1CN([C@@H](C)CO)C(=O)c2cc(NC(=O)Nc3ccccc3)ccc2O[C@@H]1CN(C)C(=O)Nc1cccc2ccccc12 | inactive
42 | CC(=O)C=C(O)CCC(=O)O | inactive

Row | SMILES | cytotoxicity call
43 | C[C@H](CO)N1C[C@H](C)[C@H](CN(C)S(=O)(=O)c2ccc(F)cc2)Oc2c(NC(=O)Nc3cccc4ccccc34)cccc2C1=O | inactive
44 | COc1ccc(S(=O)(=O)N(C)C[C@@H]2Oc3cc(-c4ccccc4OC)ccc3S(=O)(=O)N([C@H](C)CO)C[C@@H]2C)cc1 | active
45 | C[C@H](CO)N1C[C@H](C)[C@@H](CN(C)S(=O)(=O)c2cn(C)cn2)Oc2c(NS(=O)(=O)c3cccs3)cccc2C1=O | active
46 | C#Cc1cnc(OC)cn1 | inactive
47 | C[C@H](CO)N1C[C@H](C)[C@H](CN(C)Cc2ccc(C(F)(F)F)cc2)OCCCC[C@H](C)Oc2ccc(NC(=O)c3ccccc3)cc2C1=O | inactive
48 | CC(=O)c1ccc(O)c(C(N)=O)c1 | inactive
49 | C[C@@H]1CN([C@@H](C)CO)C(=O)c2cc(NC(=O)NC3CCCCC3)ccc2O[C@H]1CN(C)C(=O)Nc1cccc2ccccc12 | inactive
50 | C=CCC[C@H](Cc1ccc(F)cc1)C(=O)OC[C@@H](NC(=O)[C@H](CC=C)CC(=O)N(CCO)Cc1ccccc1)c1ccccc1 | inactive
51 | Cc1ccc(S(=O)(=O)Nc2ccc3c(c2)C(=O)N([C@H](C)CO)C[C@@H](C)[C@H](CN(C)Cc2ccc(Oc4ccccc4)cc2)O3)cc1 | active
52 | C=CCN(Cc1ccccc1)C(=O)[C@@H]1N(CCOCCO)C(=O)[C@@H]2[C@H](C(=O)O)[C@@H]3C=C[C@@]21O3 | inactive
53 | Cc1noc(C)c1S(=O)(=O)N(C)C[C@H]1OCCCC[C@@H](C)Oc2ccc(NC(=O)Nc3ccc(C(F)(F)F)cc3)cc2C(=O)N([C@@H](C)CO)C[C@H]1C | inactive
54 | Cc1ccc(S(=O)(=O)N(C)C[C@@H]2Oc3ccc(NC(=O)C4CC4)cc3C(=O)N([C@H](C)CO)C[C@@H]2C)cc1 | inactive
55 | C[C@@H]1CN([C@@H](C)CO)C(=O)c2cc(NC(=O)Nc3cccc4ccccc34)ccc2O[C@@H]1CN(C)Cc1ccc(Oc2ccccc2)cc1 | active
56 | CCc1nc2ccc(C(=O)NC3CCN(Cc4ccccc4)CC3)cn2c1N(C)Cc1cc2ccccc2s1 | active
57 | Cc1ccc(S(=O)(=O)Nc2ccc3c(c2)C(=O)N([C@@H](C)CO)C[C@H](C)[C@@H](CN(C)S(C)(=O)=O)O3)cc1 | inactive
58 | C[C@@H]1CN([C@@H](C)CO)C(=O)c2cc(NC(=O)Nc3ccc(C(F)(F)F)cc3)ccc2O[C@H]1CN(C)CC1CCCCC1 | active
59 | Cc1noc(C)c1S(=O)(=O)Nc1ccc2c(c1)C(=O)N([C@@H](C)CO)C[C@@H](C)[C@H](CN(C)C(=O)NC1CCCCC1)O2 | inactive
60 | C[C@@H]1CN([C@@H](C)CO)C(=O)c2c(c3ccccc3n2C)-c2ccccc2CO[C@H]1CN(C)C(=O)c1cc(Cl)cc(Cl)c1 | inactive
61 | Cc1noc(C)c1S(=O)(=O)N(C)C[C@@H]1Oc2ccc(NS(C)(=O)=O)cc2CC(=O)N([C@H](C)CO)C[C@@H]1C | inactive
62 | C[C@@H]1CCCCO[C@@H](CN(C)C(=O)Nc2ccc3c(c2)OCO3)[C@@H](C)CN([C@@H](C)CO)C(=O)c2cc(NC(=O)CCC(F)(F)F)ccc2O1 | inactive
63 | COc1ccc(CN(C)C[C@H]2Oc3ccc(NC(=O)Nc4cccc5ccccc45)cc3CC(=O)N([C@H](C)CO)C[C@H]2C)cc1 | active
